Assay [1] is described as follows: Wnt pathway potentiators raising nuclear beta-catenin – imaging, WNT3A-conditioned medium, mouse C2C12, NPC library, primary screen (AID 1117326; in the data active means nuclear beta-catenin stimulation mostly above about 4.2%, no sharp cut-off; inactive means mostly below about 10%). Particulars: stronger effect = higher value.
The nature of assay [2]: stimulators of insulin release from INS-1E, primary screen, cell-based, 5 mM glucose, NPC library (AID 1117329;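 active means compound raises insulin release from rat beta cells at 5 mM glucose, no numeric limit stated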). Particulars: rat INS-1E insulin secretion, at 10 µM, stronger effect = higher value.
A short description of assay [3]: growth inhibition of GSK3B-pretreated HCT116 cells – cell-based, CellTiter-Glo, 0.2 to 20 µM (AID 1117336;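 active means compounds lowering colon cancer cell viability after pretreatment blocking the GSK3B kinase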). Particulars: HCT116 viability after GSK3B inhibitor, at 20 µM, stronger effect = higher value. Background: ATP-based viability assays read luminescence as a measure of living cells.
A short description of assay [4]: inhibition of endothelial tube formation, primary screen, imaging, VEGF stimulated, CD31 staining, tube area, NPC library (AID 1117340;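 active means compound that reduces growth-factor-driven endothelial tube area in a mixed cell culture, no cutoff stated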). Particulars: VEGF-stimulated ADSC/ECFC co-culture, at 10 µM, stronger effect = higher value.
The nature of assay [5]: GLP1 release stimulators, primary, NCI-H716, NPC library (AID 1117341;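 active means compound raises GLP1 secretion from the human gut endocrine cells, with no numeric limit stated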). As to conditions: NCI-H716 cells, at 10 µM, stronger effect = higher value.
Assay [6] is described as follows: HCT116 colon cancer cell growth inhibition, primary screen, CellTiter-Glo luminescence, NPC library (AID 1117342;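 active means compounds that lower survival of HCT116 colon cancer cells in the luminescence readout, no numeric limit stated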). Particulars: at 20 µM (top of the series).
Assay [7] is described as follows: reduced SW480 viability measured with CellTiter-Glo, NPC library, primary (AID 1117343;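 active means compounds that lower viability of the colon cancer cells in the luminescence readout, with no numeric limit stated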). As to conditions: CellTiter-Glo luminescence; at 20 µM (top of the series).
Assay [8] in a line: NPC library primary testing for decreased DLD-1 cell viability via CellTiter-Glo (AID 1117346;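 active means compounds that lower survival of DLD-1 colon cancer cells in the luminescence readout, no cutoff given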). Particulars: DLD-1 viability, CellTiter-Glo luminescence; at 20 µM (top of the series).
In assay [9] the target is 6-phosphogluconate dehydrogenase, decarboxylating (Homo sapiens) (UniProt P52209). Description: inhibition of human phosphogluconate dehydrogenase – biochemical, recombinant enzyme, NADPH absorbance, primary screen (AID 1159550;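 active means at least 20% inhibition of 6-phosphogluconate dehydrogenase activity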). As to conditions: recombinant 6PGD, NADPH absorbance 341 nm; at 10 µM; stronger effect = higher value.
The nature of assay [10]: EMT-state selective cytotoxicity in co-culture – imaging, PC-3E GFP, TEM4-18 mCherry, primary screen (AID 1345086).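 On all read-outs here: cells exposed to compound for 72 h before imaging.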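 On red/green cell ratio (normalised): normalised mesenchymal count divided by normalised epithelial count so high means epithelial killing.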 As to conditions: PC-3E GFP / TEM4-18 mCherry co-culture, imaging cell counts, at 1 µM; for red/green cell ratio (normalised): actives lie on both sides, counts scaled to control wells, 1 = unselective.
Assay [11] in a line: viability loss with induced miR-34 in A549 – imaging, A549 dox-inducible miR-34, nuclei and caspase counts, primary screen (AID 1347080;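 active means compounds whose cell count with miR-34 switched on is under 0.7 times the count with it off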). Particulars: A549 miR-34 inducible, Hoechst nuclei count, 48 h.
Assay [12] is described as follows: MELAS cybrid and Rieske KO viability enhancers – cell-based, MELAS cybrids, Rieske KO mouse fibroblasts, CellTiter-Glo, primary screen (AID 1508586;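 active means mean z-score across replicates of 1.96 or higher in either the MELAS or the Rieske mutant cell line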;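 further: z relative to plate mean and SD of compound and empty wells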). As to conditions: low glucose.
The target of assay [13] is NAD(+) hydrolase SARM1 (Homo sapiens) (UniProt Q6SZW1). Description: blocking NAD cleavage by SARM1 SAM-TIR – cell lysate, NAD-Glo luminescence (AID 1508614;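 active means compound whose remaining NAD level is above about 45 nM, limit read from the data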). Particulars: SAM-TIR HEK293T lysate NADase, at 1 µM, stronger effect = higher value.
Assay [14] has as its target Mitogen-activated protein kinase 7 (Homo sapiens) (UniProt Q13164). Description: Gal4-ERK5 driven luciferase induction – cell-based, HTS, primary screen (AID 1508626;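 active means luciferase signal above three times the same-plate solvent-only control wells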;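 further: luciferase driven by Gal4-ERK5 fusion binding five Gal4 sites before minimal TATA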). As to conditions: HeLa Gal4-ERK5 transactivation, 18 h, at 5 µM, stronger effect = higher value.
The subject of another assay is F380Y. Description: BK channel mutant inhibitors and activators – cell-based, U2OS BacMam, thallium flux, beta subunits, selectivity assay, profiling panel (AID 1259406;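 active means thallium flux through the channel raised or lowered by more than 3 SD from vehicle-only wells, actives on both sides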;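 further: initial slope of Thallos dye fluorescence rise after thallium is added; log ratio against the mean of 0.3% DMSO vehicle wells on the same plate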). As to conditions: U2OS BacMam BK variants, at 30 µM.
The nature of assay [15]: P. berghei load reduction in hepatocytes – cell-based, HepG2, luciferase luminescence, HepG2 viability, primary screen (AID 624349; in the data active means parasite load remaining mostly below about 12%, no sharp cut-off; inactive means mostly above about 10%;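 further: 100% = mean of DMSO negative control wells on the same plate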). Particulars: P. berghei liver stage in HepG2, luciferase luminescence, concentration not given here; parasite load remaining: stronger effect = lower value; viability: measured here: HepG2 viability without parasites.
A short description of assay [16]: signal quenchers or enhancers, Cy5 substrate/SSB – biochemical, NIH Clinical Collection, E. coli SSB, artefact control for HCV NS3 helicase inhibitor project (AID 743268; call rule not given here). Particulars: Cy5-oligo bound E. coli SSB, fluorescence interference.
The test system of assay [17] is Hepatitis C virus NS3 helicase. Description: blockers of NS3h binding to DNA – biochemical, fluorescence polarization, NIH Clinical Collection, primary screen (AID 743270; call rule not given here). As to conditions: NS3 helicase binding to Cy5-dT15 DNA, stronger effect = higher value, concentration not given here. (In general: In fluorescence polarisation assays a small probe gives low polarisation when free and higher when bound to something large.)

Assay [18] addresses Single-stranded DNA-binding protein (Escherichia coli (strain K12)) (UniProt P0AGE0). Description: SSB-ssDNA binding inhibitors – biochemical, fluorescence polarization, NIH Clinical Collection, counter-screen for HCV NS3 helicase inhibitor project (AID 743271; in the data active means inhibition above about 28%). Particulars: E. coli SSB-DNA binding, stronger effect = higher value, concentration not given here.
A short description of assay [19]: compounds distorting NS3 helicase fluorescence signal – biochemical, NIH Clinical Collection, artefact control for HCV NS3 helicase inhibitor project (AID 743272; call rule not given here;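 further: HCV NS3 helicase with a Cy5 labelled single stranded DNA probe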). Particulars: fluorescence interference counterscreen, HCV NS3 helicase assay; stronger effect = lower value. For orientation: Counterscreens check selectivity or assay interference.
Setting [20] is: measured here: epithelial PC-3E GFP cell survival.
[21] abbreviates: measured here: mesenchymal TEM4-18 mCherry cell survival.
[22] abbreviates: MELAS cybrid survival, CellTiter-Glo 48 h, stronger effect = higher value.
Setting [23] is: Rieske KO mouse fibroblast survival, CellTiter-Glo 72 h.

The values below come from PubChem BioAssay.

“And” between values parts separate entries of the source, which are not always exact repeats. Equal values may be shown once. The source made the active and inactive calls.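 How the source made its calls, unless noted: active means compounds killing one labelled cell type while sparing the other, by normalised counts and ratio limits, not self-fluorescent; inactive means the rest.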

6-phosphogluconate dehydrogenase, decarboxylating (Homo sapiens), sequence (P52209 whole entry, looked up): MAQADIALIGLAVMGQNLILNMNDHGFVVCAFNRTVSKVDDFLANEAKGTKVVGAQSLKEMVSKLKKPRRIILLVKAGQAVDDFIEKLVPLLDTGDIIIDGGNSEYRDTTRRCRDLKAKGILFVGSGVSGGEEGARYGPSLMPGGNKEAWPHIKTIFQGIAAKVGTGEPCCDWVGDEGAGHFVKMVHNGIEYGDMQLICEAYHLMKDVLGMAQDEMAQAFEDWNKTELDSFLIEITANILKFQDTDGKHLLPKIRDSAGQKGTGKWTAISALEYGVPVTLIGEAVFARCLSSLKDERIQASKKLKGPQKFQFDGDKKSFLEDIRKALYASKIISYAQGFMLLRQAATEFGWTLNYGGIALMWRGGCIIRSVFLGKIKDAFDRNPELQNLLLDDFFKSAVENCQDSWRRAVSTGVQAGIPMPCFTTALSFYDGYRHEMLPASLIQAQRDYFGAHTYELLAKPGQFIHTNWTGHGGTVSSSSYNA
Mitogen-activated protein kinase 7 (Homo sapiens), sequence (Q13164 whole entry, looked up, the tested form may be a part): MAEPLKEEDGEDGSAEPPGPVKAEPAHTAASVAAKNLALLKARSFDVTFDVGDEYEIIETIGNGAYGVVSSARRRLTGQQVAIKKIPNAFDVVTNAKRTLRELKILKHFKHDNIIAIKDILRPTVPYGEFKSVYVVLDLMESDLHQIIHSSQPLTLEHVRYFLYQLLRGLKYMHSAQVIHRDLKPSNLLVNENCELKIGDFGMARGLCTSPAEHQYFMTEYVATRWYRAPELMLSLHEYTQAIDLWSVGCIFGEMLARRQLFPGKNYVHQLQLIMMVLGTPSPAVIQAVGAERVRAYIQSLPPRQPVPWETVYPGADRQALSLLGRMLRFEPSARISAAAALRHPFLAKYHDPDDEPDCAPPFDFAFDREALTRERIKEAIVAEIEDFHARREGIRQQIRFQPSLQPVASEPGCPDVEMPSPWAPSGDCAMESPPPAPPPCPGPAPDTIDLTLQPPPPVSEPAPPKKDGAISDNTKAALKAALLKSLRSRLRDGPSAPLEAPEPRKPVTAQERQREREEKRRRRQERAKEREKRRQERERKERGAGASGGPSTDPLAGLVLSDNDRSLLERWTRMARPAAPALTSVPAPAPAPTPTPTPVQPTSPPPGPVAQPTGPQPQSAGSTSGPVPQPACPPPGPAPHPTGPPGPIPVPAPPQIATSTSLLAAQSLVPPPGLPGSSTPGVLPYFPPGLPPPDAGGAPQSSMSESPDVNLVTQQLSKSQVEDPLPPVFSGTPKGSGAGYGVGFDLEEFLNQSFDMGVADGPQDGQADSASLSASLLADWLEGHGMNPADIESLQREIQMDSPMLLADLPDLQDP
NAD(+) hydrolase SARM1 (Homo sapiens), sequence (Q6SZW1 whole entry, looked up, the tested form may be a part): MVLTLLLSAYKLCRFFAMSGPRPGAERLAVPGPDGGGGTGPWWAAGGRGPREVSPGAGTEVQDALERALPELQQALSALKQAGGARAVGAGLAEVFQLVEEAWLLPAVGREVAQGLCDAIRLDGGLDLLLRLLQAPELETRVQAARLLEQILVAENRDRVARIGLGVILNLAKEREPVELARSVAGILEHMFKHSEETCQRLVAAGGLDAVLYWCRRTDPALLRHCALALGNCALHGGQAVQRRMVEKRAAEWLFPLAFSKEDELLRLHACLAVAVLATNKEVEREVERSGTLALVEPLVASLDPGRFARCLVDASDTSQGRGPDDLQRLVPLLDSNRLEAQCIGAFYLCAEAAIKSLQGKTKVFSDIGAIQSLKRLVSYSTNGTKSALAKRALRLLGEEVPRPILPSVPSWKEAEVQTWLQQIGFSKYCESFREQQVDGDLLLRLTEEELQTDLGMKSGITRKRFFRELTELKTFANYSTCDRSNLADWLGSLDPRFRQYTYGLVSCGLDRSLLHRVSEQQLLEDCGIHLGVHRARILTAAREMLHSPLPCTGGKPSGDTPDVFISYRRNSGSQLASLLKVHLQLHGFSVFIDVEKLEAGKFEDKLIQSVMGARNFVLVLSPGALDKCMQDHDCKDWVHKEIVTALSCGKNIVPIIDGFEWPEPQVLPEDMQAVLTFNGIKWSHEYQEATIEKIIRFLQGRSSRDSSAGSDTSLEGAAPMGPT

Consider `CCn1cc(C(=O)O)c(=O)c2cc(F)c(N3CCNCC3)cc21`, for which the nuclear beta-catenin stimulation is 0.1% (inactive) in assay [1] (at 10 µM) and -1.2% in assay [1] (stimulation, at 2 µM). Moreover, the insulin secretion stimulation in assay [2] is 1.1% (inactive). The viability decrease in assay [3] is 13.9% (inactive). For the same compound, the tube area decrease in [4] was -4.6% (inactive). In [5], the GLP1 secretion stimulation is 4.3% (inactive). Besides, the inhibition of viability in assay [6] was 4.5% (inactive). Further, the viability decrease (inhibition) in assay [7] is -12% (inactive); in [8], -0.1% (inactive). Also, in [9], the inhibition was -0.111% (inactive). Besides, in assay [10], the red/green cell ratio (normalised) is 1.22 (inactive) and 1.14 (inactive). The normalised cell number in assay [10] (setting [20]) is 0.92 and 1.12; in [10] (setting [21]) it was 1.13 and 1.28. For the same compound, the fold change in assay [11] (stronger effect = lower value, cell number ratio, induced over uninduced) was 0.843 (inactive) and 0.881 (inactive) and 0.867 (inactive); in assay [11] (measured here: relative caspase fold change +Dox/-Dox), 1.43 and 1.17. The cell count was 7840 and 11600 and 9850 in assay [11] (measured here: total cells with miR-34 induction, stronger effect = lower value); 9310 and 13200 and 11400 in assay [11] (measured here: total cells without miR-34 induction). Also, the z-score in assay [12] (setting [22]) was 1.33 (inactive) and -0.232 (inactive); in [12] (setting [23]), -0.144 and -0.221. Also, the remaining NAD in [13] is 10 nM (inactive). Moreover, the luciferase signal in assay [14] was 56 AU (inactive).

As for `COc1cc2nc(N3CCN(C(=O)c4ccco4)CC3)nc(N)c2cc1OC`, the nuclear beta-catenin stimulation in assay [1] (at 10 µM) was 47.5% (active); in assay [1] (stimulation, at 2 µM) it was 7.8%. The insulin secretion stimulation in [2] was 0.2% (inactive). In addition, the viability decrease in [3] is 80.9% (active). Further, the tube area decrease in [4] was -2.7% (inactive). Besides, the GLP1 secretion stimulation in assay [5] is 9.5% (inactive). In addition, in assay [6], the inhibition of viability is 46.9% (inactive). The viability decrease (inhibition) in assay [7] is 120% (active); in assay [8], 78.7% (active). Further, the inhibition in [9] is 8.49% (inactive). In addition, the red/green cell ratio (normalised) in [10] was 1.27 (inactive). For the same compound, the values for the normalised cell number in assay [10] (setting [20]) and in assay [10] (setting [21]) were 0.98 and 1.25, respectively. Further, the z-score in [12] (setting [22]) is 1.14 and 0.169 (inactive); in assay [12] (setting [23]) it was 2.19 and 0.838. Moreover, in [13], the remaining NAD was 10 nM (inactive). In addition, the luciferase signal in assay [14] is 128 AU (inactive). The log fold change Tl+ flux in the assay with F380Y was 0.00597 (inactive).

Consider `O=C1N=C(O)CN1/N=C/c1ccc(-c2ccc([N+](=O)[O-])cc2)o1`, for which the parasite load remaining in [15] is 21.2% (inactive) and 82.2% (inactive) and 9.57% (inactive). For the same compound, in assay [15], the viability was 47.1% and 91.4% and 102%. In addition, the nuclear beta-catenin stimulation in assay [1] (at 10 µM) is 4.1% (inactive); in assay [1] (stimulation, at 2 µM) it was 4.2%. Besides, in [2], the insulin secretion stimulation was 2.6% (inactive). The viability decrease in assay [3] is 9.2% (inactive). The tube area decrease in assay [4] is -8.8% (inactive). For the same compound, the GLP1 secretion stimulation in assay [5] was 1.9% (inactive). The inhibition of viability in assay [6] is 20.3% (active). In addition, the viability decrease (inhibition) in assay [7] is -30.5% (inactive); in assay [8] it was 5% (inactive). For the same compound, the inhibition in assay [9] was 13.4% (inactive). Besides, in [10], the red/green cell ratio (normalised) is 1.07 (inactive). Further, the figures for the normalised cell number in assay [10] (setting [20]) and in [10] (setting [21]) were 1.02 and 1.1, respectively. Further, the figures for the z-score in assay [12] (setting [22]) and in [12] (setting [23]) were 0.073 (inactive) and 0.247, respectively. In assay [13], the remaining NAD was 10 nM (inactive). In addition, the luciferase signal in [14] was 156 AU (inactive).

Take `O=c1n(CCCN2CCN(c3cccc(Cl)c3)CC2)nc2ccccn12`: the fluorescence ratio in assay [16] is 1.01 (inactive); in assay [19] it was 0.97 (inactive). For the same compound, the inhibition is -6.73% (inactive) in assay [17], -2.41% (inactive) in assay [18] and -5.67% (inactive) in assay [9]. Besides, the nuclear beta-catenin stimulation in [1] (at 10 µM) is 4.5% (inactive); in assay [1] (stimulation, at 2 µM) it was 0.2%. Further, the insulin secretion stimulation in assay [2] was -0.1% (inactive). In addition, the viability decrease in assay [3] is -48.7% (inactive). Also, the tube area decrease in assay [4] is 4.5% (inactive). Moreover, the GLP1 secretion stimulation in assay [5] is 0.4% (inactive). Besides, in assay [6], the inhibition of viability was 16.6% (inactive). Moreover, the viability decrease (inhibition) in [7] was 9.9% (inactive); in assay [8], 2.2% (inactive). Moreover, the red/green cell ratio (normalised) in assay [10] was 1.12 (inactive). In addition, the normalised cell number in assay [10] (setting [20]) stood at 1.02; in assay [10] (setting [21]), 1.14. For the same compound, the figures for the z-score in assay [12] (setting [22]) and in assay [12] (setting [23]) were 0.0745 (inactive) and -0.0668, respectively. Further, the remaining NAD in assay [13] is 10 nM (inactive). In assay [14], the luciferase signal is 72 AU (inactive). Also, in the assay on F380Y, the log fold change Tl+ flux was 0.0157 (inactive).

The inhibition is the drop in the measured response relative to a control, in per cent. In general, viability refers to a read-out of living cells in per cent, often relative to untreated cells.
